A selection: hits, their analogues and other compounds. The true share with any hit is near 1.3%.
AMA1-RON2 inh – AMA1-RON2 (P. falciparum) interaction inhibition | AlphaScreen AMA1-biotinylated RON2 peptide binding | Potency, µM (top dose mostly 58.2 µM), without a hit: at the top dose activity change, negative = inhibition, actives largely listed as inhibitors | actives 0.2% (n = 360,000) | AID 720542;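 further: potency means the concentration at half of the fitted maximal effect; 0% = vehicle wells and -100% = peptide control; nearly all actives have a fitted effect of over 45% in size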
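AMA1 (3D7) with his tag at 25 nM final met compounds first, then biotinylated RON2 peptide at 25 nM; detection used donor plus acceptor beads, 10 µg/mL apiece, read by AlphaScreen after 30 min at room temperature.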
VACV Venus inh – inhibitors of vaccinia virus (Venus reporter); Potency, µM (doses to about 36.5 µM), without a hit: at the highest dose activity change, negative = inhibition, most hits filed as inhibitors; Vaccinia virus Venus reporter expression, fluorescence; actives 0.46% (n = 330,000); AID 720580; calls by dose curve; tested in A549 cells; further: potency means the concentration at half of the fitted maximal effect; on the % scale 0 is the no-effect control and ±100 the full control effect; nearly all actives have a fitted effect of over 30% in size
LmPK inh – inhibitors of Leishmania mexicana pyruvate kinase; purified LmPK, Kinase-Glo ATP luminescence, 1 h; Potency, µM (top dose mostly 57.5 µM), for the others: at the highest dose activity change, negative = inhibition, most hits filed as inhibitors; actives 0.37% (n = 290,000); AID 1721; further: potency means the concentration at half of the fitted maximal effect; on the % scale 0 is the no-effect control and ±100 the full control effect
Target sequence (Q27686 whole entry, looked up): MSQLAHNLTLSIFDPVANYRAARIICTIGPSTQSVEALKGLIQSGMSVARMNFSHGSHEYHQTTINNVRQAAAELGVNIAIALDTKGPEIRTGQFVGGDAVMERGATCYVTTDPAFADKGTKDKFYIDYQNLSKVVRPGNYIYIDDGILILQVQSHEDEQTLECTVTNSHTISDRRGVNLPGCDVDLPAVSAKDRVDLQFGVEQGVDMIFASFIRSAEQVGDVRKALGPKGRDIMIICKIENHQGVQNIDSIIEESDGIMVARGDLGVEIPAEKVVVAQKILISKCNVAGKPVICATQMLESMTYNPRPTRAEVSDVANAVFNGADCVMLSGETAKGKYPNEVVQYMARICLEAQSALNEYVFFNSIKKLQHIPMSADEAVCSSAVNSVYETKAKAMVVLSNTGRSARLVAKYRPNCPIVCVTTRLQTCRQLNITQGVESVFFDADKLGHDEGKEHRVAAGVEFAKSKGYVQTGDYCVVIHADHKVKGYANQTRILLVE
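ATP generated from ADP (0.1 mM) and PEP (0.5 mM) by 0.1 nM LmPK over 1 h at room temperature (pH 7.2 imidazole buffer) was detected by coupled luciferase luminescence. Values were normalized to uninhibited and no-enzyme wells.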
Vaccinia mCherry – inhibitors of vaccinia virus infection (mCherry reporter signal) | Vaccinia virus mCherry reporter infection, fluorescence | Potency, µM (top dose mostly 36.5 µM), for inactives: at the highest dose activity change, negative = inhibition, hits mostly inhibitors | actives 0.63% (n = 310,000); calls by dose curve; tested in A549 cells; further: potency means the concentration at half of the fitted maximal effect; on the % scale 0 is the no-effect control and ±100 the full control effect; nearly all actives have a fitted effect of over 35% in size
TbPYK inhibitor – T. brucei pyruvate kinase inhibition | Q57TT1 | TbPYK enzyme, Kinase-Glo Plus ATP luminescence, 45 min | Potency, µM (titrated, usually from 76.8 µM), for inactives: at the top dose activity, negative = inhibition, hits mostly inhibitors | actives 0.12% (n = 410,000) | AID 624173; further: potency means the concentration at half of the fitted maximal effect; on the % scale 0 is the no-effect control and ±100 the full control effect; nearly all actives have a fitted effect of over 50% in size
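Readout: single end-point luminescence (Kinase-Glo Plus, 10 min). Reaction conditions were TbPYK/substrate plus 130 uM ADP, 45 min at RT, pH 7.2 TEA buffer. No-enzyme wells served as controls, and data were normalized before concentration-response fitting.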
RE007 growth inh – less growth of the S. pombe RE007 Vpr strain | Potency, µM (series often up to 92.2 µM), for inactives: at the highest dose activity change, negative = less growth, usual class: inhibitors | S. pombe RE007 Vpr strain, BacTiter-Glo ATP luminescence, 24 h | actives 0.21% (n = 360,000); active means well fitted falling curve with a large enough effect; inconclusive means small, poorly fitted or top-dose-only effect; inactive means no such curve, though single readings can be large or run the other way; further: potency means the concentration at half of the fitted maximal effect; on the % scale 0 is the no-effect control and ±100 the full control effect; nearly all actives have a fitted effect of over 50% in size
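Fission yeast RE007 carrying one integrated HIV-1 vpr copy, seeded at OD 0.01 in PMG+AL medium with 23 nL pinned compound. Grown 24 h at 30 degrees; viability read by BacTiter-Glo luminescence after 5 min.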
LmPK confirm – Inhibits Leishmania mexicana pyruvate kinase, confirmation; AID 2559; purified LmPK, Kinase-Glo ATP luminescence, 1 h; shares compounds with LmPK inh; actives 40% (n = 150); Potency, µM (top dose mostly 57.5 µM), for inactives: at the top dose activity change, negative = inhibition, usual class: inhibitors;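 active means compounds giving a full or partial concentration-response curve, as inhibitors or activators; inconclusive means weak, top-dose-only or unclear curve responses; inactive means no response at any tested dose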
An asterisk follows results filed as active; i = inactive; ? = inconclusive; . = no result shown; ! = not confirmed by another sample; [ ] = dose if it differs, or a comment. Unless noted, the call rests on the fitted dose curve; in most records, active means well fitted curve in the direction sought with a large enough effect; inconclusive means small, poorly fitted or top-dose-only effect, or another doubt; inactive means no such curve, though single readings can be large; an effect the other way counts as inactive or inconclusive.

SMILES | AMA1-RON2 inh | VACV Venus inh | LmPK inh | Vaccinia mCherry | TbPYK inhibitor | RE007 growth inh | others
COc1ccc(CN(CCC#N)C(=S)NC(=O)c2ccccc2)cc1 | 10% | -22% | 20µM* | . | ? | 16%
COc1ccc(N=C2S/C(=C\c3ccc(Cl)c([N+](=O)[O-])c3)C(=O)N2CCN(C)C)cc1 | 14µM* | ? | -2% | -23% | -4% | .
COC1=C(OC)C(=O)C(Sc2ccc3ccccc3c2)=CC1=O | 13µM* | -4% | . | -8% | 1.8µM* | 7.1µM*
O=C(COC(=O)CCC(=O)c1ccc(F)cc1)Nc1ccc(F)cc1F | 22% | -5% | 2.2µM* | 9% | 0% | -1% | LmPK confirm=-8%
CCOC(=O)c1c(C)n(-c2ccc(C)cc2)c2c(C(C(C)=O)C(=O)O)c(Br)c(O)c(O)c12 (centres undefined) | -26% | ? | -29% | . | -25% | 2%
CN(Cc1ccon1)Cc1cn(C)nc1-c1cccc(Cl)c1 | -16% | -1% | 13µM* | -9% | 3% | -22% | LmPK confirm=-7%
Nc1nc(N)c2cc(CNc3ccc(Cl)c(Cl)c3)ccc2n1 | ? | 5.6µM* | . | ? | -3% | 14%
OCC1CCCN(c2nc3cc4c(cc3cc2CNCc2cccc(C(F)(F)F)c2)OCO4)C1 (centres undefined) | . | -11% | . | -12% | . | .
Oc1ccc(-c2csc(Nc3ccc4c(c3)OCO4)n2)c(O)c1 | 47% | ? | . | ? | -10% | 5%
Cc1ccc(-c2nnc(N(C)C(=O)c3cccnc3)s2)cc1 | 15% | -24% | -1% | -26% | -3% | -3% | LmPK confirm=-5%
Cc1ccc(C(=O)N2c3ccccc3CC2C)o1 (centres undefined) | -28% | -20% | 6.3µM* | -19% | -19% | ? | LmPK confirm=?
O=C(NCC1Cc2cccc(-c3cnccn3)c2O1)c1ccc(F)c(Cl)c1 (centres undefined) | . | -4% | . | -10% | . | .
Cc1ccc(NC(=O)c2cc(-n3cnnc3)ccc2Cl)cc1 | 23% | . | 0% | . | -1% | 20%
Fc1ccc(-c2nc3n(n2)Cc2ccccc2-3)cc1 | -8% | -15% | 3.5µM* | . | -11% | ? | LmPK confirm=?
O=C(COc1ccc2ccccc2c1)Nc1nccs1 | 17% | 8% | -27% | -11% | -3% | ?
CCOC(=O)c1ccccc1NC(=O)C=C(C)C | 20% | -16% | -3% | -19% | 3% | -1%
Cc1ccc(C(=O)NNC(=O)CSc2nnc(-c3ccncc3)n2-c2ccc(C)cc2)cc1 | . | . | -23% | . | . | . | LmPK confirm=3%
Cc1ccc(OC2=NS(=O)(=O)c3ccccc32)cc1 | -7% | . | 4% | . | . | 2%[3.69 µM]
CCCc1cc(C(=O)Nc2cccnc2)no1 | -10% | 2% | 11µM* | 6% | 4% | -28%
COc1ccccc1-n1cc(CN2CCC3(CCC(CNC(=O)c4ccccc4)O3)CC2)cn1 (centres undefined) | . | 1% | . | i | . | .
COC(=O)[C@]1(C)CC[C@@]2(C)CC[C@@]3(C)C4=CCc5c(cc(O)c(O)c5C)[C@]4(C)CC[C@@]3(C)C2C1 (some centres undefined) | . | 2% | . | 20% | . | .
Cc1cccc(-n2c(Cc3ccccc3)n[nH]c2=S)c1 | 20% | 3% | 7.1µM* | -9% | ? | 21%
COc1cccc(/C=N/Nc2cc(Cl)nc(C)n2)c1O | 112% | . | 1% | . | 0% | 1%
O=C(c1ccccc1)n1c(=S)nc2ccccn21 | -20% | 3% | 4.5µM* | -7% | ? | -26% | LmPK confirm=18µM*
Cc1cc(C)c2nc(NNC(=O)c3ccc(S(=O)(=O)N4CCCC(C)C4)cc3)sc2c1 (centres undefined) | 40% | ? | 2% | 4µM* | -1% | -10%
SMILES | AMA1-RON2 inh | VACV Venus inh | LmPK inh | Vaccinia mCherry | TbPYK inhibitor | RE007 growth inh | others
Cn1ccc2c(N3CCCCC3)cc3c(c21)C1CCC3C1 (centres undefined) | 16µM* | -6% | . | i | -5% | -27%
O=c1c2ccccc2cnn1-c1nc2ccccc2[nH]1 | 9% | . | 2.2µM* | . | 13µM* | ? | LmPK confirm=3.3µM*
COc1ccc(-n2c(=O)c(C)nc3cnc(Oc4ccccc4)nc32)cc1 | . | . | . | . | -3% | .
CCOc1ccc(NCc2nc3ccccc3n2CCOc2ccc(C)cc2)cc1 | . | ? | . | -28% | 0% | .
Nc1ncnc2c1ncn2C1OC(COP(=O)(O)O)C(O)C1O (centres undefined) | -1% | -4% | 16µM* | -12% | -23% | ? | LmPK confirm=5.8µM*
COc1cccc(-c2cc3c(c(OC)c2)OCCN(S(=O)(=O)c2ccccc2OC(F)(F)F)C3)n1 | . | -6% | . | -16% | . | .
Cc1occc1C(=O)O/N=C(\N)c1ccccc1 | -3% | -6% | 3.5µM* | -9% | ? | ? | LmPK confirm=10µM*
O=C(Nc1ccccc1)C(Cl)C(=O)c1ccccc1 (centres undefined) | -8% | . | 10% | . | -30% | 7.1µM*
COc1ccc(C(=O)NCc2nnc(SC)n2-c2ccccc2C)c(OC)c1OC | . | 10% | . | -9% | . | .
COc1ccc(CN2CCOc3ccc(CN4CCC(Oc5cccnc5)CC4)cc3C2)cc1 | . | -25% | . | -12% | . | .
COc1cccc(N2CC(O)=C(c3nc4ccccc4c(=O)[nH]3)C2=N)c1 | 6% | 2.8µM* | 7% | ? | -6% | 5%
O=S(=O)(O)c1ccc(O)c2cc(Nc3ccccc3)ccc12 | 3.2µM* | 9% | . | -9% | ? | 8%
Cc1cc(C)c2nc(NNC(=O)c3ccc(S(=O)(=O)N4CC(C)CC(C)C4)cc3)sc2c1 (centres undefined) | 53% | ? | 0% | ? | ? | 12%
COc1ccc2[nH]c(C(=O)N/N=C/c3ccc(OC)c(O)c3)cc2c1 | 5% | -27% | -6% | 11µM* | -6% | 8%
CC1(C)CC(C(=O)N2CCOc3ccc(CN4CCN(Cc5ccccn5)CC4)cc3C2)CCO1 (centres undefined) | . | -7% | . | -12% | . | .
CN1CCc2cccc3c2C1Cc1ccc(O)c(O)c1-3 (centres undefined) | ? | -14% | 3.2µM* | -14% | -3% | 12% | LmPK confirm=1%
COc1ccc(-c2cc3nc(C)cc(-c4ccc(OC)cc4)n3n2)cc1 | 110% | . | 6% | . | -2% | 4%
Cc1ccc(NS(=O)(=O)c2cc3c4c(cccc4c2)C(=O)NC3=O)cc1C | 15% | 10µM* | 3% | 13µM* | 2% | 4%
COc1cccc(-c2nc3ccccc3s2)c1 | 32% | -10% | 10µM* | . | -19% | ? | LmPK confirm=?

Compound activity: PubChem BioAssay, National Center for Advancing Translational Sciences (NCATS)
